Source: ChEMBL document CHEMBL1961873, “Compounds: GSK PKIS; Assays: Nanosyn kinase panel” (2012)

Assays:
[1] = biological target: Serine/threonine-protein kinase PAK 6 (Homo sapiens) (UniProt Q9NQU5); settings: at 1 µM;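 also: values are mean percent inhibition of PAK6 kinase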
[2] = system: Tyrosine-protein kinase ABL1 (Homo sapiens), P00519 [E255K]; settings: at 0.1 µM
[3] = system: Tyrosine-protein kinase ABL1 (Homo sapiens), P00519 [E255K]; settings: at 1 µM
[4] = system: Tyrosine-protein kinase ABL1 (Homo sapiens), P00519 [H396P]; settings: at 0.1 µM
[5] = system: Tyrosine-protein kinase ABL1 (Homo sapiens), P00519 [H396P]; settings: at 1 µM
[6] = system: Tyrosine-protein kinase ABL1 (Homo sapiens), P00519 [M351T]; settings: at 0.1 µM
[7] = system: Tyrosine-protein kinase ABL1 (Homo sapiens), P00519 [M351T]; settings: at 1 µM
[8] = system: Tyrosine-protein kinase ABL1 (Homo sapiens), P00519 [Q252H]; settings: at 0.1 µM
[9] = system: Tyrosine-protein kinase ABL1 (Homo sapiens), P00519 [Q252H]; settings: at 1 µM
[10] = system: Tyrosine-protein kinase ABL1 (Homo sapiens), P00519 [T315I]; settings: at 0.1 µM

Chain of Serine/threonine-protein kinase PAK 6 (Homo sapiens) (Q9NQU5 whole entry, looked up): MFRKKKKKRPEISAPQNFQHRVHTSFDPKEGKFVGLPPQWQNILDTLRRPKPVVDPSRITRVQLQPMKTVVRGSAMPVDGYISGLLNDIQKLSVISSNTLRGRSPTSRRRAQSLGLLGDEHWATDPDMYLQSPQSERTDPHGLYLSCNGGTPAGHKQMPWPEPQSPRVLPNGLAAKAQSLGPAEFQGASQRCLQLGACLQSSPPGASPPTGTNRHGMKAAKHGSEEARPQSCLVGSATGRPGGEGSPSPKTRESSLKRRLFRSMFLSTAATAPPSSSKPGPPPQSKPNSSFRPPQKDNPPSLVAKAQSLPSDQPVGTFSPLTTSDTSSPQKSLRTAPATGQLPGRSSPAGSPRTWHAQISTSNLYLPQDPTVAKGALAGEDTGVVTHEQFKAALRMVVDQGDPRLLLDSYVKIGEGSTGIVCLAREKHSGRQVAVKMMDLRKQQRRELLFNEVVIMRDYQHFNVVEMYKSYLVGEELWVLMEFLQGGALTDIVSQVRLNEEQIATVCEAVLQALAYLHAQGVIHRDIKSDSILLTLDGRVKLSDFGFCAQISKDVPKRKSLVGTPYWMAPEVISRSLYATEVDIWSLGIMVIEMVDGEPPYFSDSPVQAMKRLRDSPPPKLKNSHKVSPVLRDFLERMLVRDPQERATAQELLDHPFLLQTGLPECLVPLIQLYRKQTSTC

| Structure (SMILES) | inhibition [1] [%] | inhibition [2] [%] | inhibition [3] [%] | inhibition [4] [%] | inhibition [5] [%] | inhibition [6] [%] | inhibition [7] [%] | inhibition [8] [%] | inhibition [9] [%] | inhibition [10] [%] |
| --- | --- | --- | --- | --- | --- | --- | --- | --- | --- | --- |
| NCc1ccc(-c2nc(-c3ccc(Cl)c(O)c3)c(-c3ccncc3)[nH]2)cc1 | 0.88 | 7.57 | 43.3 | 9.07 | 48.9 | 11.2 | 43.9 | 7.54 | 38.4 | 3.08 |
| O=C1NC(=O)C(c2cccc(Cl)c2)=C1Nc1ccc(O)c(Cl)c1 | -3.45 | 0.46 | -0.55 | 1.43 | 1.01 | -0.1 | 1.15 | -0.15 | 2.63 | 1.14 |
| CCn1c(-c2nonc2N)nc2cncc(C(=O)N3CC[C@H](N)C3)c21 | 3.33 | 3.58 | 2.43 | 5.83 | 2.94 | 2.2 | -0.9 | 4.86 | 2.19 | 2.09 |
| NC(=O)c1ccc(-c2nc(-c3ccccn3)c(-c3ccc4c(c3)OCO4)[nH]2)cc1 | -5.81 | 3.49 | 4.45 | 1.34 | 6.63 | 0.6 | 3.86 | 0.7 | 3.91 | 1.95 |
| COc1cc2ncn(-c3cc(O[C@@H](C)c4ccccc4Cl)c(C(N)=O)s3)c2cc1OC | -1.4 | 7.11 | 21.4 | 9.2 | 33.8 | 3.76 | 29.7 | 6.57 | 28.5 | 3.45 |
| CC1=C(C(=O)Nc2ccc3[nH]ncc3c2)C(c2ccc3ccccc3c2)CC(=O)N1 (stereo not given) | -2.6 | 2.56 | 3.94 | 3.48 | 12.3 | 3.47 | 14.9 | 3.89 | 17.1 | 5.08 |
| CCN1CCC(CC(=O)Nc2n[nH]c3nc(-c4cccs4)c(Br)cc23)CC1 | -1.76 | -1.62 | 2.21 | -0.27 | 8.03 | -0.05 | 4.95 | 0.92 | 11.6 | 3.23 |
| CC(=O)Nc1cccc(C#Cc2cncnc2Nc2ccc(OCc3cccc(F)c3)c(Cl)c2)n1 | 0.8 | -0.61 | -0.48 | 0.09 | 1.6 | 1.08 | 3.88 | 0.29 | 3.02 | 0.4 |
| Cn1cc(C=C2C(=O)Nc3cccnc32)c2ccccc21 | 0.69 | 5.17 | 28.1 | 7.05 | 37.5 | 3.06 | 35.9 | 6.07 | 33.2 | 8.02 |
| Nc1ncnc2occ(-c3ccc(NC(=O)Nc4cc(C(F)(F)F)cc(C(F)(F)F)c4)cc3)c12 | 7.94 | 3.79 | 25.5 | 18.5 | 68.1 | 48.5 | 80.9 | 45 | 75.5 | 42.5 |
| Cc1cc(O)cc(C)c1/C=C/c1cncc(-c2nn[nH]n2)c1 | -4.74 | 17.8 | 79.3 | 21.5 | 79.8 | 17.1 | 79.9 | 23.1 | 81.6 | 2.2 |
| [O-][S+]1CCN(Cc2ccc(-c3ccc4ncnc(Nc5ccc(OCc6ccccc6)c(F)c5)c4c3)o2)CC1 | -0.59 | 1.66 | 2.97 | 2.03 | 0.51 | 2.17 | 0.04 | 1.58 | 0.89 | 1.21 |
| CCn1c(-c2nonc2N)nc2ccncc21 | -3.52 | 1.78 | -1.53 | -0.24 | -0.08 | 0.64 | 3.06 | 3.21 | -0.21 | -0.01 |
| CCn1c(-c2nonc2N)nc2c(C#CC(C)(C)O)nc(CN3CCCC3)cc21 | -0.08 | 0.01 | 0.44 | 0.09 | 0.68 | -0.36 | 2.83 | 0.06 | 3.09 | -0.43 |
| COC(=O)Nc1nc2cc(Oc3cccc(NC(=O)Nc4cc(C(F)(F)F)ccc4F)c3)ccc2[nH]1 | -6.76 | 0.37 | 7.39 | 9.03 | 41.7 | 34.8 | 69.3 | 32.1 | 68.6 | 2.28 |
| CCCN1CCC(Oc2cc(Nc3nc(Nc4cccc(F)c4C(N)=O)c4cc[nH]c4n3)c(OC)cc2Cl)CC1 | 6.18 | -0.41 | 2.46 | 0.38 | 2.29 | 2.95 | 2.4 | 0.68 | 5.93 | 1.91 |
| Cc1ccc(NC(=O)c2ccnc(N3CCCC3)c2)cc1-c1ccc(C(=O)NCC2CC2)cc1 | -7.72 | 1.9 | 5.48 | 3 | 2.43 | 0.54 | 9.12 | 2.92 | 12.4 | 0.94 |

| Structure (SMILES) | inhibition [1] [%] | inhibition [2] [%] | inhibition [3] [%] | inhibition [4] [%] | inhibition [5] [%] | inhibition [6] [%] | inhibition [7] [%] | inhibition [8] [%] | inhibition [9] [%] | inhibition [10] [%] |
| --- | --- | --- | --- | --- | --- | --- | --- | --- | --- | --- |
| COc1ccc(-c2coc3ncnc(N)c23)cc1 | -1.23 | 3.51 | 9.75 | 5.34 | 11.3 | 3.43 | 8.4 | 5.31 | 9.48 | 1.41 |
| COc1ccccc1Nc1ncc(-c2ccccc2)o1 | -9.8 | 3.77 | 8 | 6.53 | 15.2 | 2.78 | 10.8 | 5.47 | 9.74 | 2.77 |
| COc1cccc(-n2ncc3c(N/N=C/c4cccc(F)c4)ncnc32)c1 | -4.69 | 40.5 | 84.1 | 51 | 87.6 | 52.3 | 88 | 60.9 | 90.3 | 10.8 |
| Fc1cccc(COc2ccc(Nc3ncnc4sc(-c5cccs5)cc34)cc2Cl)c1 | -8.25 | 0.56 | 1.97 | 1.28 | 3.54 | 1.53 | 2.68 | 0.76 | 2.11 | 1.08 |
| CN1CCC(C(=O)Nc2n[nH]c3nnc(-c4ccccc4)cc23)CC1 | -6.17 | 1.81 | 6.11 | 4.23 | 4.8 | 2.25 | 1.61 | 3.6 | 3.36 | 3.4 |
| O=C1NC(=O)C(N2CCc3ccccc32)=C1c1ccc(Cl)cc1 | -5.45 | 4.83 | 4.21 | 6.7 | 2.97 | 3.31 | 3.23 | 6.26 | 3.84 | 2.02 |
| Cc1nn(C)c2cc(N(C)c3ccnc(Nc4cccc(S(N)(=O)=O)c4)n3)ccc12 | -9.82 | 27.9 | 73.7 | 58.2 | 90 | 58.2 | 90.2 | 45.7 | 85.4 | 20.3 |
| CCc1cccc(NC(=O)Nc2ccc(Oc3ccc4nc(NC(=O)OC)[nH]c4c3)cc2)c1 | 1.29 | 6.09 | 14.3 | 34 | 51.8 | 48.6 | 57.9 | 48.4 | 60.8 | 40.6 |
| NS(=O)(=O)c1cccc(-c2ccc3c(NC(=O)C4CC4)n[nH]c3c2)c1 | -8.66 | 1.26 | 7.94 | 3.4 | 21.7 | 7.02 | 20.2 | 2.5 | 9.03 | 3.32 |
| Nc1nc(-c2ccccn2)c(-c2ccc3ncccc3n2)s1 | -5.19 | 2.57 | 3.81 | 3.89 | 4.78 | -0.12 | 3.17 | 2.96 | 3.86 | 1.93 |
| NC(=O)c1cccc(Nc2nccc(Nc3cccc4[nH]ncc34)n2)c1 | 0.17 | 76.9 | 95.5 | 82.2 | 96.7 | 77.9 | 95.7 | 73.5 | 95.4 | 3.14 |
| COc1cc(C=NNc2ncnc3c2cnn3-c2ccccc2)ccc1O | 2.62 | 24.9 | 77.9 | 40.3 | 84.9 | 40.1 | 88.5 | 50.5 | 88.7 | 32 |
| c1cnn2ncc(-c3ccnc(Nc4ccc5c(c4)OCCO5)n3)c2c1 | 9.62 | 4.75 | 20.4 | 6.51 | 34.4 | 6.73 | 40.9 | 9.02 | 40.7 | 6.27 |
| COc1ccc2cc(-c3c(-c4ccncc4)nc(-c4ccc([S+](C)[O-])cc4)n3C)ccc2c1 (stereo not given) | -0.4 | 2.75 | 1.85 | 0.68 | 3.52 | 0.25 | 2.54 | 1.22 | 5.05 | 1.07 |
| Cc1cccc(-c2n[nH]cc2-c2ccc3ncccc3n2)n1 | -8.92 | 4.1 | 29.4 | 5.48 | 35.5 | 2.99 | 35.3 | 3.21 | 29.6 | -0.61 |
| CNC(=O)c1cncc(/C=C/c2c(Cl)cccc2Cl)c1 | -7.96 | 3.46 | 33.3 | 9.69 | 47.2 | 6.02 | 42.2 | 8.15 | 41.9 | -0.11 |
